Among all 52,000 compounds or so, about 4,300 (8.3%) were called active. Cut-off read from the data, not from the text of the source: active = survival mostly below about 52% (no sharp cut-off); inactive = mostly above about 56%. This excerpt belongs to a sample that is enriched for actives.
Tested on: DeltatarO mutant
Assay: growth inhibition of S. aureus wild type versus tarO mutant, primary screen, teichoic acid synthesis inhibitors, RN4220, OD600 (AID 463173)
Settings: OD600, 18 h, active compounds read low, screened at 18.75 µg/mL (by protocol)

| Structure (SMILES) | survival |
| --- | --- |
| CCn1c(CN2CCCCC2)nc2cc(NC(=O)c3ccc([N+](=O)[O-])cc3)ccc21 | 90% (inactive) |
| CC(C)CCNC(=O)c1ccc2c(c1)NC(=O)C(CS(=O)(=O)Cc1ccc(F)cc1)N2 (stereo not given) | 80% (inactive) |
| COc1ccc(Cn2c(C(=O)O)c(CNCCc3cc(OC)ccc3OC)c3ccc(C)cc32)cc1 | 85% (inactive) |
| O=C(CSc1nccn1-c1ccc(F)cc1)Nc1ccc(OC(F)(F)F)cc1 | 78% (inactive) |
| CC(=O)c1ccc(NC(=O)Nc2ccc3snnc3c2)cc1 | 50% (inactive) |
| CCOc1cc2[nH]c(=O)n(CCCC(=O)N3CCN(c4cccc(Cl)c4)CC3)c(=O)c2cc1OCC | 81% (inactive) |
| CCOc1ccc(-c2cn(-c3ccc(OC)cc3)c(SCC(=O)Nc3ccccc3Cl)n2)cc1 | 99% (inactive) |
| Cc1ccc(NC(=O)CCc2nc3cccnc3n2-c2ccccc2)cc1Cl | 64% (inactive) |
| COc1ccccc1CNC(=O)CN1C(=O)CCc2cc(S(=O)(=O)N3CCOCC3)ccc21 | 135% (inactive) |
| Cc1cc2c(cc1S(=O)(=O)N(CCO)Cc1ccccc1)OCC(=O)N2 | 46% (active) |
| CCn1cc(C(=O)NCCCOC)c(=O)c2cc(S(=O)(=O)N3CCc4ccccc4C3)ccc21 | 92% (inactive) |
| CCc1nn(Cc2cccc(F)c2)c(=O)c2cc3cc(C)ccc3n12 | 40% (active) |
| CCC(=O)c1cc2c(cc1NC(=O)c1ccccc1F)OCCO2 | 68% (inactive) |
| Cc1sc2nc(CN(C(=O)c3cccs3)C3CCCC3)[nH]c(=O)c2c1C | 80% (inactive) |
| CCCCOc1ccc(NC(=O)CS(=O)CC(=O)Nc2ccc(OC)cc2)cc1 (stereo not given) | 84% (inactive) |
| CCOc1cc(C2C(C(=O)OC)=C(C)NC3=C2C(=O)c2ccccc23)ccc1O (stereo not given) | 31% (active) |
| COc1ccc(Nc2c(-c3ccc(C)o3)nc3cc(C)ccn23)cc1 | 75% (inactive) |
| Cc1ccc2cc(CN(C(=O)c3cccc(Cl)c3)c3ccccc3)c(=O)[nH]c2c1 | 74% (inactive) |
| O=C(Cc1ccccc1F)N1CCC(c2nc3c(nnn3Cc3cccc(Cl)c3)c(=O)[nH]2)CC1 | 44% (active) |
| CSc1ccc(CCNC(=O)C2CCCN(S(=O)(=O)N(C)c3ccc(F)cc3)C2)cc1 (stereo not given) | 74% (inactive) |
| Nc1ccc(Cc2nc3ccccc3[nH]2)cc1 | 86% (inactive) |
| Cc1ccc(-n2c(-c3ccco3)nc3c(cnn3-c3ccc(C)cc3)c2=O)cc1 | 81% (inactive) |
| COc1ccc(CNC(=O)C(C)n2nc(C)c3sc4ccccc4c3c2=O)cc1OC (stereo not given) | 67% (inactive) |
| CCC(Sc1nnc(-c2ccc(F)cc2)c(-c2ccc(F)cc2)n1)C(=O)NC1CCCC1 (stereo not given) | 75% (inactive) |
| CCCCNC(=O)CCn1c(=O)c2cccn2c2cccnc21 | 103% (inactive) |

| Structure (SMILES) | survival |
| --- | --- |
| CCCCC(=O)N(c1ccc2oc(C)c(C(C)=O)c2c1)S(=O)(=O)c1ccc(F)cc1C | 62% (inactive) |
| COc1ccc2c(Sc3ccccc3)c(C(=O)N3CCC(C)CC3)[nH]c2c1 | 69% (inactive) |
| O=C(Nc1ccccc1C(F)(F)F)N1CCOc2ccc(Cl)cc21 | 46% (inactive) |
| CCc1nc2ccccc2n1CC(C)C(=O)O (stereo not given) | 96% (inactive) |
| C=Cn1c(=N)n(C)c2ccccc21 | 70% (inactive) |
| COC(=O)c1ccccc1NC(=O)CN1C(=O)COc2ccc(Cl)cc21 | 38% (active) |
| O=C(O)C1CCN(C(=O)c2cccs2)CC1 | 88% (inactive) |
| CCOc1ccc2nc(SCC(=O)N(C)C3CCCCC3)c(C#N)cc2c1 | 89% (inactive) |
| COCCn1c(SCC(=O)c2ccccc2)nc2cc(C(=O)NC3CCCC3)ccc2c1=O | 87% (inactive) |
| CCOc1ccc(NC2SC(=O)N(Cc3ccccc3)C2=O)cc1 (stereo not given) | 42% (active) |
| COc1cc(C2C(C(=O)c3ccco3)=C(O)C(=O)N2CCc2ccccc2)ccc1O (stereo not given) | 86% (inactive) |
| CCOC(=O)c1c(N)sc2c1CN(C(=O)OC)N(C(=O)OC)C2 | 112% (inactive) |
| Cc1ccc(C(=O)Nc2cccc(-c3nc4ccccc4o3)c2)c(Cl)c1 | 53% (inactive) |
| Cc1cccc(Cn2c(=O)n(CCc3ccccc3)c(=O)c3c(C)c(C)sc32)c1 | 111% (inactive) |
| COc1ccccc1/C=C/c1nc(C#N)c(N2CCN(C)CC2)o1 | 92% (inactive) |
| COc1ccc(NC(=O)CCCc2nnc3n(C(C)C)c(=O)c4sccc4n23)cc1Cl | 93% (inactive) |
| CC(C)CC(=O)Nc1nnc(S(=O)(=O)N2CCc3ccccc32)s1 | 74% (inactive) |
| CC(=O)c1cccc(NC(=O)CCS(=O)(=O)c2ccc(Br)s2)c1 | 43% (active) |
| CCOC(=O)c1cnc(N2CCN(c3cccc(C)c3C)CC2)c2ccccc12 | 77% (inactive) |
| O=C(NCCc1ccccc1)c1ccc2nc(CCc3ccccc3)oc2c1 | 32% (active) |
| Cc1ccc(CNC(=O)C(=O)NCC(c2cccs2)S(=O)(=O)c2ccc(C)cc2)cc1 (stereo not given) | 98% (inactive) |
| COC(=O)c1c(NC(=O)Cc2cccs2)sc2c1CCCC2 | 119% (inactive) |
| CC(=O)Nc1cc(-c2nc3ccccc3s2)ccc1C | 83% (inactive) |
| CCC1CCCCN1C(=O)CCS(=O)(=O)c1cc2c(cc1C)NC(=O)CO2 (stereo not given) | 81% (inactive) |
| CCc1ccc2c(c1)c(=O)c(S(=O)(=O)c1ccccc1)cn2CC(=O)Nc1ccc(OC)cc1 | 76% (inactive) |

| Structure (SMILES) | survival |
| --- | --- |
| CCCN1C(=O)CN(C2CCCCCC2)C(=O)C1c1ccc(OCC)c(OC)c1 (stereo not given) | 109% (inactive) |
| COc1ccccc1NC(=O)CSc1nc(-c2cccc(Cl)c2)nc2c1Cc1c(CO)cnc(C)c1O2 | 87% (inactive) |
| CCOC(=O)c1ccc(Nc2nc3ccccc3nc2NS(=O)(=O)c2ccc(Cl)cc2)cc1 | 37% (active) |
| Cc1cc2nc(-c3ccc(OCc4ccccc4C)cc3)cc(C(F)(F)F)n2n1 | 13% (active) |
| CCN(CC)c1ccc(NC(=O)CN2C(=O)c3cccnc3Oc3ccccc32)c(C)c1 | 116% (inactive) |
| Cc1cccc(NC(=O)C(=O)NCCc2sc(-c3ccccc3)nc2C)c1C | 79% (inactive) |
| COc1ccc(CNC(=O)c2ccc(-c3nc(CSc4ccc(C)cc4)c(C)o3)cc2)c(OC)c1 | 6% (active) |
| Cc1cccc(NC(=O)CS(=O)(=O)c2cccc3nsnc23)c1 | 74% (inactive) |
| COc1ccccc1N1CCN(CCCNC(=O)c2cnn(-c3cccc(Cl)c3)c2C2CCN(C(=O)OC(C)(C)C)CC2)CC1 | 87% (inactive) |
| COc1ccc(-c2nc(-c3ccccc3)c(-c3ccc(O)cc3)[nH]2)cc1 | 1% (active) |
| COc1ccc(/C=C(\NC(=O)c2ccccc2)C(=O)NC2CCCCC2)cc1 | 86% (inactive) |
| CCc1ccc(CNC(=O)Cc2ccc(NC(=O)N3CCSc4ncccc43)cc2)cc1 | 94% (inactive) |
| CCOC(=O)c1ccccc1Nc1cc(C)nc2nc(-c3ccco3)nn12 | 128% (inactive) |
| CCn1cc(S(=O)(=O)c2ccccc2)c(=O)c2cc(F)c(N3CCCC3)cc21 | 107% (inactive) |
| COC(=O)c1ccccc1NC(=O)Cn1c(=O)n(CCC(=O)NCc2ccccc2OC)c(=O)c2ccccc21 | 82% (inactive) |
| CC1CCN(S(=O)(=O)c2ccc3c(c2)N(CC(=O)NCC(C)c2ccccc2)C(=O)CO3)CC1 (stereo not given) | 64% (inactive) |
| COc1cc(OC)c(OC)cc1CNCCSc1nnnn1-c1ccccc1 | 61% (inactive) |
| Cc1ccc(C)c(Cn2c(=O)n(CCCCC(=O)NCc3ccccc3Cl)c(=O)c3ccccc32)c1 | 107% (inactive) |
| Cn1c(=O)c2sccc2n2c(CCC(=O)N3CCN(c4cccc(Cl)c4)CC3)nnc12 | 193% (inactive) |
| CCc1nc2ccccc2n1CCCCOc1cccc(C)c1 | -2% (active) |
| CCOC(=O)C1CC1c1ccccc1 (stereo not given) | 81% (inactive) |
| c1ccc(CNc2nc3ccccc3c3nc(-c4ccccc4)nn23)cc1 | 54% (inactive) |
| COc1ccc(C(=O)CN2CCC(N3CCCCC3)CC2)cc1 | 92% (inactive) |
| O=C(CNS(=O)(=O)c1ccc(Cl)cc1)NN=C1CCCCC1 | 92% (inactive) |
| CCCn1c(=O)c2sccc2n2c(CCCC(=O)Nc3ccc(C)c(F)c3)nnc12 | 88% (inactive) |

| Structure (SMILES) | survival |
| --- | --- |
| CCOC(=O)c1c(NC(=O)/C=C/c2ccc(OC)cc2)sc2c1CCC(C)C2 (stereo not given) | 23% (active) |
| CCn1cc(C(=O)OCC(=O)Nc2cccc(C(C)=O)c2)c(=O)c2ccc(C)nc21 | 84% (inactive) |
| COc1ccc(C2C=C(c3ccc(Cl)c(Cl)c3)Nc3ncnn32)cc1 (stereo not given) | 6% (active) |
| Oc1ccccc1-c1nnc(SCc2ccccc2)o1 | 86% (inactive) |
| O=C(NC1CCCC1)c1ccc2c(=O)n(Cc3ccccc3)c(SCc3ccccc3F)nc2c1 | 0% (active) |
| COC(=O)c1ccc(Cn2nc(-c3ccc(C)c(C)c3)ccc2=O)cc1 | 67% (inactive) |
| CCOc1ccc(C(=O)NCCc2sc(-c3ccc(F)cc3)nc2C)cc1 | 90% (inactive) |
| CC(=O)Nc1ccccc1OCc1cc(=O)n2c3c(sc2n1)CCCC3 | 120% (inactive) |
| Cc1csc2nc(-c3cccc(NC(=O)c4c(F)cccc4F)c3)cn12 | 128% (inactive) |
| Cc1ccc(-n2ncc3c(=O)n(Cc4ccccc4C)cnc32)cc1C | 127% (inactive) |
| COc1ccccc1CNC(=O)C(C)n1c(=O)cc(C(F)(F)F)c2c(C)nn(C)c21 (stereo not given) | 94% (inactive) |
| O=C(Nc1nc2n(n1)C(c1ccccc1)C=C(c1ccccc1)N2)c1ccccc1 (stereo not given) | 109% (inactive) |
| CCOc1ccc(NC(=O)c2sc3nc4c(c(-c5ccccc5)c3c2N)C(=O)CC(C)(C)C4)cc1 | 49% (inactive) |
| O=C(NCCOCCn1c(=O)oc2ccccc21)Nc1cccc(Cl)c1 | 75% (inactive) |
| CCOc1ccc(NC(=O)CSc2nc3ccsc3c(=O)n2CC)cc1 | 89% (inactive) |
| Cc1cccc(C(=O)NCC(c2cccs2)S(=O)(=O)c2cccs2)c1 (stereo not given) | 81% (inactive) |
| COc1ccc(NC(=O)CN2CCC(n3c(C)nc4cc(F)ccc43)CC2)c(OC)c1 | 104% (inactive) |
| COc1ccc(CCn2c(=O)c3cccnc3n(CC(=O)Nc3c(C)cc(C)cc3C)c2=O)cc1OC | 90% (inactive) |
| O=c1oc2ccccc2cc1-c1cn2cc(Cc3ccc(Br)cc3)sc2n1 | 66% (inactive) |
| Cc1ccc(-n2c(=O)c3c(cnn3C)n(CC(=O)Nc3cccc(Cl)c3)c2=O)cc1 | 55% (active) |
| CCOC(=O)c1sc(NC(=O)C(C)Oc2ccc(OC)cc2)c(C(=O)OCC)c1C (stereo not given) | 73% (inactive) |
| O=C(Cn1c(=O)c2cc(Cl)ccc2n2nncc12)Nc1ccccc1 | 75% (inactive) |
| CCc1nnc(NC(=O)c2nc(SC)ncc2Cl)s1 | 109% (inactive) |
| CCCSc1ncc(Cl)c(C(=O)N2CCN(c3cccc(Cl)c3)CC2)n1 | 40% (active) |
| Cc1nn(-c2ccccc2)c2sc(C(=O)Nc3ccccc3Br)cc12 | 9% (active) |

From PubChem BioAssay AID463173 (ICCB-Longwood Screening Facility, Harvard Medical School, 2010)
